Screening results deposited in PubChem BioAssay by several laboratories.
SKKanGAS inh: inhibitors of SKKanGAS S. pyogenes growth in kanamycin (SK-promoter or general growth effect) | BacTiter-Glo, 6 h | inhibition, % at 7.5 µM | 1.3% of 300,000 active;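 active = mean replicate score, as percent of positive control median, at least 50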;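 also: strain carries kanamycin resistance gene driven by streptokinase promoter and grows in 40 µg/ml kanamycin; loss of luminescence reflects streptokinase promoter inhibition or plain growth inhibition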
PP5 inh: blocks human protein phosphatase 5 activity; P53041; purified PP5c, OMFP substrate fluorescence; inhibition, % at 6.7 µM; 0.18% of 320,000 active;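 active = inhibition above the campaign's mean inhibition across all tested compounds plus 3 SD, cut at about 9.5% in these data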
Target sequence (P53041 whole entry, looked up): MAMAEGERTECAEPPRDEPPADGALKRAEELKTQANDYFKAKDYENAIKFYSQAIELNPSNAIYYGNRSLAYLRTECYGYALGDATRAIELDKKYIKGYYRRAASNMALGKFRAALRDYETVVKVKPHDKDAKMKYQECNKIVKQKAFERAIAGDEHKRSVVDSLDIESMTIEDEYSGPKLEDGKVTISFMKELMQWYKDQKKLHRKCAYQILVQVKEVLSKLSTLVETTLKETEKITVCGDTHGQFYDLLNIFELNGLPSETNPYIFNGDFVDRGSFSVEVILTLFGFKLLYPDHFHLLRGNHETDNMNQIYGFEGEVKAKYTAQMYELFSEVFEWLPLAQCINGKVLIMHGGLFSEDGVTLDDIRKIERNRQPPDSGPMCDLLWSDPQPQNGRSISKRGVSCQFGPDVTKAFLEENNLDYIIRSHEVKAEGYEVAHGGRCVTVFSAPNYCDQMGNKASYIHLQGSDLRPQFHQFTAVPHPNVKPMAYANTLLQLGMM
Exocytosis inh: lytic granule exocytosis inhibition; TALL-104 LAMP-1 surface exposure, flow cytometry; cells stimulated with thapsigargin and PMA; AID 651702; 0.66% of 360,000 active; inhibition, % at 10 µM;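 active = inhibition above about 55%, limit read from the data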
PP1 counter: PP1-alpha (human) inhibition in PP5 counter-screen | P62136 | AID 2235 | purified PP1alpha, OMFP fluorescence | 0.9% of 320,000 active | inhibition, % at 6.7 µM;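 active = inhibition above the mean inhibition of all tested compounds plus 3 SD, computed separately for each screening campaign, cut at about 15% in these data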
IDE cell inh: inhibitors of human insulin-degrading enzyme in cells; P14735; HEK cells, FAbetaB cleavage, fluorescence polarization; inhibition, % at 5.59 µM; 0.41% of 320,000 active;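 active = percent inhibition above the average of all tested compounds plus 3 SD, set per screening campaign, cut at about 16% in these data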;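 also: IDE supplied by intact live HEK cells; FP after avidin binding of uncleaved biotin substrate so inhibition keeps polarization high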
IDE cell activ: IDE (human) activation, cell-based. P14735. HEK cells, FAbeta-B cleavage, fluorescence polarization; 0% vehicle, 100% cell-free pure enzyme wells. activation, % at 5.96 µM. 0.073% of 340,000 active. AID 493087;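 active = activation above the mean of all tested compounds plus 3 SD, set per screening campaign, cut at about 17% in these data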
Exocytosis CP01: blocks lytic granule exocytosis; shares compounds with Exocytosis inh; TALL-104 cells, LAMP-1 externalization, flow cytometry; stimulated with PMA plus thapsigargin; inhibition, % at 10 µM; 11% of 1,500 active; AID 651954; in the data active = inhibition above about 60%
A number is an active result; n = inactive; x = no result shown; ! = a repeat was not active. Hits are enriched below; roughly 2.8% of the tested compounds scored in any of these assays.

SMILES	SKKanGAS inh	PP5 inh	Exocytosis inh	PP1 counter	IDE cell inh	IDE cell activ	Exocytosis CP01
c1ccc(-c2csc3ncnc(N4CCOCC4)c23)cc1	n	n	n	n	n	n	x
CCOc1ccc(/C=N/NC(=O)c2ccccc2O)cc1CN1CC2CC(C1)c1cccc(=O)n1C2 (stereo not given)	x	n	n	n	n	n	x
N#C/C(=C\c1cccc(NC(=O)c2ccccc2Cl)c1)C(=O)NCCc1ccccc1	n	n	n	n	n	n	x
OCC1(CCc2ccccc2)CCN(C/C=C/c2ccccc2)CC1	n	n	57	n	n	n	n
O=C(NCc1ccccc1Cl)c1cc(C(=O)C2CC2)c[nH]1	n	n	61	n	n	n	n
COc1cccc(/C=N/Nc2nc3ccccc3[nH]2)c1OC	n	n	n	n	n	n	x
Cc1ccc2nc(-c3ccc(NC(=S)NC4CC(C)(C)NC(C)(C)C4)cc3)sc2c1	58	n	88	n	n	n	98
COC(=O)c1ccc(CCc2cc(O)c(Br)cc2O)cc1	x	x	98	x	x	n	77
CCOC(=O)C1(C)CCN1C(=O)/C=C/c1ccccc1 (stereo not given)	x	x	n	x	x	x	x
CCCCN(C)Cc1c(C)[nH]c2ccccc2c1=O	n	n	71	n	n	n	n
Cc1c(C(=O)OCC(=O)Nc2cccc(S(N)(=O)=O)c2)oc2c1ccc1ccccc12	66	n	88	n	n	n	93
CCCCn1c(=N)n(CC(=O)c2ccc(Br)s2)c2ccccc21	n	n	82	n	n	n	96
COc1ccc(CCNC(=O)CN(c2ccccc2OC)S(=O)(=O)c2ccc(C)cc2)cc1	n	n	n	n	n	n	x
C=CCNc1nc(NCc2ccc(N(C)C)cc2)c2sc(-c3ccccc3)cc2n1	x	x	74.8	x	x	x	92.6
Nc1ccc(-c2nc3ccc(N)cc3o2)cc1	n	n	63	n	n	n	n
COc1cccc(/C=C/C(=O)c2c(O)cc(C)oc2=O)c1O	n	n	n	n	n	n	x
CCC(CC)NC(=O)Nc1ccccc1C(F)(F)F	n	n	n	n	n	n	x
O=C(CSc1nc2ccccc2c(=O)n1CCCN1CCOCC1)Nc1ccc(Br)cc1	x	x	n	x	n	n	x
CCOc1ccc(S(=O)(=O)n2cc(-c3ccc(F)cc3)c(N)n2)cc1	n	n	74	n	n	n	n
COc1ccc(CCNCC(O)COc2ccc(OC)cc2C(C)(C)C)cc1 (stereo not given)	n	n	60.7	n	n	n	n
CCOC(=O)c1cnc(-n2nc(C)cc2C)nc1N1CCOCC1	x	n	n	n	n	n	x
O=C(COC(=O)[C@H](Cc1c[nH]c2ccccc12)NC(=O)c1ccc(Cl)cc1)Nc1ccc2c(c1)OCO2	n	n	69	n	n	n	78
CCCCCCCCN1C(=O)[C@H](CC(=O)NCCCOCCCC)C[C@@]2(C(=O)OC)CC(C)(C)CC=C12	x	x	60	x	x	x	n
COc1ccc(C(CNC(=O)C(C)(C)Oc2ccc(Cl)cc2)N2CCOCC2)cc1 (stereo not given)	x	x	n	x	x	n	x
COc1ccc(Nc2nc(N3CCN(S(=O)(=O)N(C)C)CC3)nc3ccccc23)cc1	n	n	81.2	n	n	n	n
SMILES	SKKanGAS inh	PP5 inh	Exocytosis inh	PP1 counter	IDE cell inh	IDE cell activ	Exocytosis CP01
COc1cccc(-n2c(=O)n(Cc3ccccc3)c(=O)c3[nH]cnc32)c1C	n	n	n	n	n	n	x
Cc1ccccc1C(=O)Nc1c(C(=O)N(CCN(C)C)Cc2ccco2)oc2ccccc12	n	n	n	n	n	n	x
CCOC(=O)c1c(NC(=O)c2ccn(CC)n2)sc2c1CCC2	n	n	80	n	n	n	n
CCN(Cc1ccccc1)C1CCN(Cc2ccc(SC)cc2)CC1	n	n	n	n	n	n	x
CCCCNc1c(-c2ccc(OC)c(SC3CCCCC3)c2)nc2ccc(C)cn12	x	x	86!	x	n	n	77
c1ccc2c(NCCc3c[nH]c4ccccc34)c3ccccc3nc2c1	n	n	71.8	n	n	n	n
CCOc1ccccc1CNC(=O)C1CCCN(c2nnc(C)c3c(C)n(-c4ccccc4)nc23)C1 (stereo not given)	n	n	72	n	n	n	n
CCCCCCCCN1C(=O)[C@H](CC(=O)NCCCOCCCC)C[C@@]2(C(=O)OC)CCCCC=C12	x	x	n	x	x	x	x
O=C(CN1C(=O)c2ccccc2C1=O)Nc1ccc(S(=O)(=O)N2CCOCC2)cc1	n	n	n	n	n	n	x
O=C(COc1ccccc1Cl)Nc1nnc(S(=O)(=O)N2CCCCCC2)s1	n	n	n	n	n	n	x
COc1ccc(C(C(=O)NCc2ccccc2)N(C(=O)c2snc(C(N)=O)c2N)c2ccccc2OC)cc1 (stereo not given)	n	n	65	n	n	n	n
Cc1ccc(-c2cc(C(=O)Nc3ccccc3C)c3ccccc3n2)o1	n	n	82	n	n	n	n
CCOC(=O)C1CCCN(C(=O)c2cccc(N3C(=O)c4ccccc4C3=O)c2)C1 (stereo not given)	x	n	n	n	n	n	x
COc1cc(CN2CCCC(N3CCN(c4ccccc4C)CC3)C2)cc(Cl)c1O (stereo not given)	n	n	57	n	n	n	n
COc1ccccc1NC(=O)c1coc(=O)c(Br)c1	n	n	n	n	n	x	x
Cc1ccc(NC(=O)CSc2nnc3ccccn23)cc1S(=O)(=O)N1CCOCC1	n	n	81	n	n	n	n
COc1ccccc1-c1cc(C(F)(F)F)nc(S(=O)(=O)CCCC(=O)NCc2ccc(F)cc2)n1	n	n	75.1	n	n	n	n
CC(O)(c1cccnc1)c1nc(-c2ccc(F)c(Cl)c2)cs1 (stereo not given)	x	x	n	x	x	x	x
COc1ccc(CN2CCC(n3nccc3NC(=O)CCOc3ccccc3)CC2)cc1C	n	n	n	n	n	n	x
COc1ccccc1N(CC(=O)NCc1ccccc1C)S(=O)(=O)c1ccc(C)cc1	n	n	62.6	n	n	n	n
c1ccc(COc2ccc(-c3cc4nc(NCCN5CCOCC5)ccn4n3)cc2)cc1	x	x	61.4	x	x	x	n
COCCNC(=O)C1(C)CCCN(Cc2cc(C(F)(F)F)ccc2Cl)C1 (stereo not given)	x	x	n	x	x	x	x
Cc1ccc2nc(-c3ccc(NC(=S)NC(=O)C(C)C)cc3)sc2c1	n	n	n	n	n	n	x
Cc1ccc(NC(=O)Cc2nnc(SCC(=O)NC3CCCC3)n2C)cc1C	n	n	n	n	n	n	x
O=S(=O)(Nc1cc(Sc2ncn[nH]2)c(O)c2ccccc12)c1ccccc1	x	x	101	x	x	x	103
CCOC(=O)c1c(-c2ccccc2)oc2ccc(OCC(O)CN(C)C)cc12 (stereo not given)	n	n	84	n	n	n	n
COc1ccc(OCC(=O)Nc2cc(OC)ccc2N2CCCCC2)cc1	n	n	66.7	n	n	n	n
CCCNC(=O)Cc1c(C)oc2ccccc12	n	n	n	n	n	n	x
